# Source: the supplement of paper PMC3334620
# Whole data set: some 33,000 sequences, median “E-score (-0.5 to 0.5)” near -0.016, cut for the highest 2% near 0.32. For the sample, the highest values were picked, then their nearest neighbours and some sequences at random.
# Target: T1, Stp1 (UniProt B3LFK1)
# T1 sequence: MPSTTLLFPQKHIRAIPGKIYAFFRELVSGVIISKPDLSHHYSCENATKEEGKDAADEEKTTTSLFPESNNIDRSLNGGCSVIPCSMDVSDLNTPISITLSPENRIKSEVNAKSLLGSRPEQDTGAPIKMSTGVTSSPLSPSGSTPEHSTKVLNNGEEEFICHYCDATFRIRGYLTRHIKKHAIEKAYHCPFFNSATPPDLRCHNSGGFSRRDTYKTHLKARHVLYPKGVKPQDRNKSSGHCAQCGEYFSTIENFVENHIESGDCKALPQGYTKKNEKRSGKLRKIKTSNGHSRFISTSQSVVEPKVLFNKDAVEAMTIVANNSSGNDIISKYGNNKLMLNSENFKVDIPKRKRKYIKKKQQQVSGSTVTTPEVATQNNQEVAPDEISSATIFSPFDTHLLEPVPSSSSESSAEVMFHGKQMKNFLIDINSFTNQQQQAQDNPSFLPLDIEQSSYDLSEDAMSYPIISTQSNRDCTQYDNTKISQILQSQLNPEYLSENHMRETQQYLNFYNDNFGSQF
# Assay: PBM E-score (8-mer binding enrichment) (E-score (-0.5 to 0.5)); higher = stronger / more preferred TF binding
# Settings: protein concentration: 200 nM; construct: GST-full length
# Method: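 Universal 'all 10-mer' protein binding microarrays (Agilent AMADID 015681) probed with GST-tagged S. cerevisiae TFs (full-length or DBD) made by in vitro transcription/translation (PURExpress), about 100-200 nM. Bound TF was detected with fluorescent anti-GST. Each ungapped 8-mer (which stands for itself and its reverse complement) is scored by the PBM enrichment score (E-score), a modified Wilcoxon-Mann-Whitney statistic from -0.5 to +0.5, computed with the Universal PBM Analysis Suite. Scale: above 0.35 generally sequence-specific binding.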
row,Sequence,PBM E-score
1,CGCGAGGA,-0.0281
2,AGCGGCGA,0.386
3,TCGGCAGA,-0.0589
4,GCCGTGGA,0.402
5,ATGCCATA,0.117
6,GTCTCTAA,-0.0881
7,ATGATCAT,0.17
8,GACGGCCA,-0.0395
9,GCCGCCCA,0.111
10,GCCGCGTA,0.465
11,GCGGCTAC,0.305
12,CGCCGCAC,0.478
13,CGCGCCTA,0.313
14,ATGAGGCA,0.332
15,ACTCGCTG,0.0353
16,CAGCGGCA,0.3
17,CCTACGGA,-0.13
18,ACCGGCGG,0.0942
19,CCGTGACG,0.109
20,TGCAGGCA,-0.105
21,GCAACCTA,0.081
22,ACGCCTTA,0.294
23,CGCCTCGC,0.394
24,GAAAAGAA,0.0978
25,CCGTTCCG,0.318

row,Sequence,PBM E-score
1,CCTGCACC,-0.271
2,ATCACGGC,0.351
3,CTAAGGGC,-0.224
4,GGGCACAA,0.202
5,ATCGTCTG,0.0798
6,AAGGCAAG,0.0628
7,ACTCTGAG,-0.046
8,CGGCACGA,0.459
9,ACGGTGCG,0.173
10,AGGGGACA,-0.145
11,AGCGCGCG,0.196
12,AGTAGTGA,-0.0104
13,CACTCTCG,-0.0668
14,ACCTGATG,-0.102
15,ATTCTACA,0.221
16,CGCCAACG,0.0633
17,AAAACGCG,0.251
18,AACAGTCC,-0.215
19,ACCTGGAT,-0.266
20,GTGCCTGA,-0.105
21,AACAGCCG,0.255
22,ACACGGGC,0.0838
23,AAGGCGCT,0.396
24,ACGCCGCG,0.473
25,AACCGTAT,-0.0259

row,Sequence,PBM E-score
1,AACGCATG,-0.0148
2,CCCGCGCA,-0.0346
3,CAGACGGC,0.42
4,CCTCACCA,-0.0872
5,AACAGCGT,0.0405
6,CCGCCACG,0.0257
7,ACCACTAT,-0.127
8,AAACGCCC,0.231
9,GGAAGGAA,-0.0797
10,ACGCGCGG,0.316
11,CGACGGCA,0.299
12,TACCGTAA,0.0576
13,GAGGCGTA,0.278
14,CCATTGCC,0.0367
15,CTATGCCC,-0.0982
16,ACAAGGCT,0.198
17,GCAGCATA,0.0149
18,CGAAAGGC,0.355
19,AAAGCGCT,0.16
20,ACGGGGCC,-0.0286
21,AACGCGCG,0.232
22,AAAGGAGG,-0.258
23,CAGCGGCG,0.34
24,ACAGTCGA,-0.262
25,TGGCAACA,0.195

row,Sequence,PBM E-score
1,CGCGCGAA,0.129
2,AACATAGG,0.0786
3,ACGTATGC,0.00677
4,ATGACTTC,0.00281
5,ATAAGGCG,0.365
6,GTTGGGTA,-0.109
7,ATGTGGCG,0.322
8,CACAATGC,0.00061
9,CGGCGCAG,0.428
10,AAGGCAGG,-0.236
11,AAGAGCGA,-0.231
12,AATATACG,0.017
13,ACAAACGC,0.252
14,CAATGCCG,0.374
15,GAGATAGC,-0.111
16,GTGCTGCA,0.0505
17,AGCCGGCA,0.0341
18,ATACCACA,0.0264
19,AAGCCGTC,0.296
20,AACAGTGT,-0.102
21,CGAGTCGA,-0.00477
22,AGTTATCG,0.106
23,ACGGCTTG,0.335
24,CTGGCGCA,-0.0136
25,CGGATAGA,0.228

row,Sequence,PBM E-score
1,ATACAGAC,-0.0347
2,CCGCCGTA,0.42
3,CACATCGC,-0.115
4,AGTCAAGA,-0.0455
5,CACGATAC,-0.0326
6,CCTCGGGA,-0.121
7,AATATAAG,0.32
8,ACTTAGAA,0.0195
9,GTGGTCTA,-0.307
10,ATCTCTTG,-0.137
11,CCATGCCC,-0.0806
12,ATGGCATG,0.22
13,GCCATTGA,0.226
14,CAGCCGCC,0.0812
15,ACCTTGTA,0.0137
16,GGCGCCCC,0.284
17,AAGTTATC,-0.0807
18,AGCGCCGC,0.481
19,ACGCGGCC,0.326
20,GCGACTGA,-0.227
21,GAGGACAA,-0.101
22,AGACGCCC,0.0951
23,AAGCCTCA,-0.0215
24,ACCTATCG,0.0549
25,GAAGCCGA,-0.0348

row,Sequence,PBM E-score
1,CGGCAAAG,0.264
2,TCGAGGCA,0.195
3,GTCTAAGA,0.0284
4,CGGCATTA,0.436
5,CAAGACCA,-0.15
6,AATTTGCA,-0.0371
7,ACGCGGTG,0.0603
8,CGCGGAAC,0.383
9,ACCGCACA,-0.0115
10,AAGCTAAG,-0.136
11,CCACACGA,-0.105
12,CGCCGGCG,0.312
13,ATGGTGCG,-0.0219
14,CGGAGCCG,0.302
15,CTCGCCTC,0.00469
16,AAAGGGGG,-0.423
17,AGAGCCGC,0.44
18,CTTGATGA,0.1
19,TCGCGGCA,0.346
20,ACTTTGTC,0.0794
21,AACTCTAC,-0.212
22,CATACTTA,-0.00908
23,ACGGCAGC,0.406
24,TCCCATCA,-0.201
25,AGCCGCTG,0.0781

row,Sequence,PBM E-score
1,AGGCGGTA,-0.0932
2,CAGCGATC,-0.127
3,CACGCCGC,0.417
4,AGCAGCGC,0.0916
5,CGCGGCTA,0.397
6,GCCTTTCC,0.381
7,CACGGGGG,-0.208
8,ATGGCAGC,0.00395
9,CGCGATTC,0.118
10,ATCCGTGC,0.41
11,AAGCTCAT,-0.206
12,CTCGCGCC,0.295
13,GAAACGCC,0.289
14,AACGCCGA,0.292
15,ATGAGAAT,0.146
16,CATGGTTA,0.105
17,CCGCGTCA,0.214
18,CTAACAGC,0.0206
19,GCCGGCGC,0.346
20,TAGCGCTA,-0.0704
21,CCAAACGC,0.0617
22,CATACGGA,0.268
23,CAGAGTCG,-0.204
24,GCGCGCCA,0.268
25,GCAGCGCC,0.33

row,Sequence,PBM E-score
1,AATGTGGC,0.158
2,ATAATGCG,-0.0164
3,GTGCCTAA,0.184
4,ACCGAGGC,-0.121
5,CCGCACAA,0.285
6,ACATGGCC,0.147
7,ATGCCTTG,0.274
8,CGACTACC,-0.22
9,GATGGCGC,0.145
10,CCCGTCCA,-0.00501
11,AACGCTCT,-0.216
12,ACACGGCG,0.488
13,CCGGCCGC,-0.018
14,CAATCCAA,0.0601
15,CACCGACA,0.0706
16,CAATTAGG,0.104
17,AGGACGGG,-0.271
18,ACATGTAT,0.0569
19,AGACAACG,0.0214
20,GAACGTAA,0.0655
21,AAACGGTA,0.166
22,CAAAAGGC,0.359
23,ACGGCATA,0.45
24,CACGGTAG,-0.0367
25,AAGACGCC,0.321

row,Sequence,PBM E-score
1,CCGGCAGG,-0.17
2,ATGAGGCG,0.35
3,GGGAGACC,-0.355
4,GTCTGTCA,-0.00712
5,CAAAGCCA,0.0366
6,AGAGCGGC,0.307
7,CCGCGGCG,0.435
8,CTTATGGA,-0.0787
9,GAGGTCAC,-0.123
10,AGACGGCC,0.121
11,CCGCGGGC,0.215
12,ATGAGCTG,-0.175
13,GGCGCGAC,0.36
14,AAGTAAGG,-0.0479
15,AATGGCAT,0.356
16,GGTATCCA,0.0649
17,ATGAGGCC,0.0892
18,GGCGGCAC,0.446
19,GGGCGCCC,0.255
